This passage reports displacement results from PubChem BioAssay AID1240 (Sanford-Burnham Center for Chemical Genomics, 2008).

Each structure is given as a SMILES string. Screen size: about 50,000 compounds; about 800 (1.6%) showed an effect of 50% or more. Many of the other results were omitted from the sample, so strong results are more common in it than they were.

For this experiment, the target named is Bcl-2-like protein 10 (Homo sapiens) (UniProt Q9HD36). In words: TR3 peptide-Bcl-B binding displacers, biochemical primary FP assay, phenotype converters (AID 1240).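 Also: 0% = Bcl-B with tracer peptide and DMSO and 100% = tracer peptide lacking Bcl-B.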 Particulars: GST-Bcl-B / FITC-TR3 peptide fluorescence polarization; stronger effect = higher value; compound at 3.75 mg/L.
Sequence of Bcl-2-like protein 10 (Homo sapiens) (Q9HD36 whole entry, looked up): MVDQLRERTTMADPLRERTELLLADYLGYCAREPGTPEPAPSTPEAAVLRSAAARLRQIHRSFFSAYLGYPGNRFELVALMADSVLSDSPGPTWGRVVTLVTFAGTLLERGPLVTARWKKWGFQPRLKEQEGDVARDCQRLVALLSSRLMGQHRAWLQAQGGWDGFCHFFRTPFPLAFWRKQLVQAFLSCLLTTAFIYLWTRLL
In the case of `COC(=O)c1ccc(-n2ncnc2-c2ccc(Br)cc2)cc1`, the displacement was -5.4%.
In the case of `O=c1c2ccccc2nc(/C=C\c2ccccc2O)n1-c1cccc2ccccc12`, the displacement came to -6.6%.
On to `COc1ccccc1/C=c1\sc2nc(-c3ccc(C)cc3)nn2c1=O`, for which the displacement worked out at 61.7%.
Regarding `Cc1nc(-c2ccccc2)nc2[nH]c(-c3ccccc3)cc(=O)c12`, the displacement stood at 69.8%.
In the case of `O=S(=O)(Nc1nc2ccccc2nc1Nc1ccccc1)c1ccccc1`, the displacement was determined as 16.9%.
As for `COc1ccc(CN2CCN(Cc3cc(Br)ccc3O)CC2)c(OC)c1`, the figure is 1.4%.
`N#C/C(=C\c1ccc(Cl)cc1)c1nn(CCO)c(N)c1C#N`: the displacement is 11.2%.
As to `CCc1cc(C)cc(OCCn2cc(/C=C3/SC(=S)N(C)C3=O)c3ccccc32)c1`, the displacement came to 123%.
Turning to `CC1CCc2c(sc(NC(=O)/C=C/c3ccc4c(c3)OCO4)c2C(N)=O)C1` (stereo not given), the displacement stood at 144%.
Regarding `CC1(C)Nc2ccccc2N(Cc2ccc(Cl)c(Cl)c2)C1=O`, the displacement is -7.9%.
Turning to `COc1ccc(CN=Cc2c(O)n(-c3ccc(OC)cc3)c(=O)[nH]c2=O)cc1`, the displacement was -3.4%.
With `Cc1ccc(-c2ccc(C=C3C(=O)NC(=O)NC3=O)o2)c([N+](=O)[O-])c1`, the displacement was found to be 1.3%.
The value for `CC(=O)N1c2ccccc2NC2=C(C(=O)CC(c3ccccc3)C2)C1c1ccccc1Cl` (stereo not given) was -12%; that for `Cc1cc([N+](=O)[O-])ccc1-c1ccc(C(=O)Nc2ccc(Cl)cc2)o1` was 45.8%; that for `COc1ccc2nc(NC(=O)COc3ccc(Cl)cc3)sc2c1` was 14.5%.
As for `Cc1cc(/C=C2\C(=O)NC(=O)N(c3ccccc3)C2=O)c(C)n1-c1cccc([N+](=O)[O-])c1`, the figure is 9.1%; as for `COc1ccc(/C=C2\C=C(c3ccc(Br)cc3)OC2=O)cc1[N+](=O)[O-]`, 70%.
As for `Cc1ccc2nsnc2c1NC(=O)c1ccc(-c2cccc([N+](=O)[O-])c2)o1`, the figure is 105%; as for `O=Cc1ccc(/C=C2/SC(=S)N(Cc3ccccc3)C2=O)cc1`, 10.5%; as for `CCOc1ccccc1NC(=O)c1cc(C(=O)OC)cc([N+](=O)[O-])c1`, -7.1%.
Take `Cc1cc(C)c2oc(-c3cccc(NC(=O)COc4ccccc4[N+](=O)[O-])c3)nc2c1`: the displacement is -24.2%.
On to `Cc1c(O)nc(Nc2nc(C)c3ccccc3n2)[nH]c1=O`, for which the displacement turned out to be 9%.
Take `O=C(CSc1nc2ccccc2s1)Nc1nc2ccccc2s1`: the displacement came out at 7.4%.
For the molecule `O=C(/C=C/c1ccc(-c2ccc(Cl)cc2Cl)o1)Nc1ccc(N2CCOCC2)cc1`, the displacement worked out at 83%.
The value for `Cc1ccc(/C=C(/C#N)C(=O)Nc2cccc(Br)c2)o1` was -37.3%.
Turning to `Cc1ccc(N2NC(=O)/C(=C/c3ccc(-c4ccc(S(N)(=O)=O)cc4)o3)C2=O)cc1`, the displacement was determined as 5.6%.
As for `COc1ccc(CSc2nc3ccccc3n2C)cc1F`, the displacement was -9.9%.
Consider `COc1ccc(C2/C(=C(\O)c3ccc(C)cc3)C(=O)C(=O)N2c2nncs2)cc1` (stereo not given), for which the displacement was 13.6%.
Turning to `Cc1ccc2nc(-c3ccc(C)c(NC(=O)c4ccc5ccccc5c4)c3)oc2c1`, the displacement was -11.3%.
As to `CCCC(=O)Nc1ccc2c(c1)Cc1ccccc1-2`, the displacement was -1.1%.
In the case of `COc1ccc(-c2nc3ccccc3o2)cc1NC(=O)c1cc2ccccc2cc1OC`, the displacement is -8.6%.
With `COc1cccc(/C=C2\SC(=S)N(Cc3ccccc3)C2=O)c1OC`, the displacement is 8.6%.
Regarding `C/C(NCc1ccccc1)=C(\C#N)C(=O)NCc1ccccc1`, the displacement amounted to -2.4%.
Regarding `Cc1ccc(CNC(=O)c2ccc([N+](=O)[O-])cc2Cl)cc1`, the displacement was 0.9%.
With `C/C(=N\OC/C(O)=C(\C#N)c1nc2ccccc2[nH]1)c1ccc(Br)cc1`, the displacement was 46.6%.
